Experimental data from the supplement of paper PMC4466236.
In all, about 33,000 sequences were measured (“E-score (dimensionless, -0.5 to 0.5)”: median about -0.058, highest 2% from about 0.35 on). Shown is part of a subset that was picked to be rich in the highest values.

System: MvaT
Assay: PBM 8-mer E-score (mean of HK and ME arrays) (E-score (dimensionless, -0.5 to 0.5)); higher = stronger relative binding preference
Procedure: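 Protein binding microarray: GST-tagged full-length MvaT (P. aeruginosa PAO1) bound to two universal double-stranded 60-mer arrays (ME and HK), each with a constant 25-mer primer and a variable 35-mer region covering all 8-mers. The 8-mer E-score (rank-based, range -0.5 to 0.5, >0.45 = specific binding) is the mean of the two arrays.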

| Sequence | PBM 8-mer E-score |
| --- | --- |
| AATAAATA | 0.434 |
| GACGCAGC | -0.356 |
| AGATACCC | -0.0322 |
| AGAATAGA | 0.051 |
| AACGCGGA | -0.163 |
| AACTTAGT | 0.289 |
| GAATATGC | 0.119 |
| ATAACATA | 0.359 |
| AGGTTAAA | 0.0501 |
| CAGGCTCG | -0.325 |
| TAACCTTA | 0.0355 |
| GTTTTAAA | 0.282 |
| ATAATACA | 0.407 |
| GGCCCCTA | -0.222 |
| ATAGTAAA | 0.327 |
| AAAAGTCA | 0.0201 |
| ACTACGCG | -0.0273 |
| GTGTATAA | 0.202 |
| GAGACCAC | -0.107 |
| ATAATTAA | 0.456 |
| AGCTATAT | 0.328 |
| AAATAAGC | 0.275 |
| TCTCATAA | 0.0817 |
| AATTATAT | 0.461 |
| TAATATTA | 0.474 |

| Sequence | PBM 8-mer E-score |
| --- | --- |
| CTTAATGA | 0.0908 |
| CGGGAGAG | -0.265 |
| CTATTTGA | 0.229 |
| ATCGGTAA | -3.6e-06 |
| AACTTTTA | 0.34 |
| GTTAATTA | 0.415 |
| GACATTAA | 0.222 |
| TATACAAA | 0.392 |
| GATTGAAA | 0.12 |
| ATCTATAA | 0.209 |
| TTAAACAA | 0.321 |
| ATTATTAA | 0.446 |
| ACTATATG | 0.306 |
| CATGAGAA | -0.0314 |
| ACAGATGA | -0.0583 |
| CTATAACA | 0.297 |
| CTTAAATA | 0.337 |
| GGTATTAA | 0.34 |
| ACGTTGAT | 0.0529 |
| AAATTTGA | 0.189 |
| ATATAGTA | 0.399 |
| TATTTACA | 0.374 |
| AGCAGGCC | -0.328 |
| ATCTGGAC | -0.0431 |
| GGGAACTA | -0.0248 |

| Sequence | PBM 8-mer E-score |
| --- | --- |
| AATACACA | 0.151 |
| AACAATAT | 0.362 |
| CCGCACGA | -0.13 |
| ACAGGTTG | -0.21 |
| ATATTTGC | 0.351 |
| ATTTTACA | 0.371 |
| GTATTTTA | 0.37 |
| ATTAATAA | 0.468 |
| AAGATAAG | 0.148 |
| CGAAAGTC | -0.0957 |
| AAGTTTAA | 0.357 |
| CCAATATC | 0.194 |
| CTCATATC | -0.0618 |
| GAGTACAC | -0.00583 |
| CAGTATTA | 0.289 |
| AATATTGT | 0.355 |
| ATATACAT | 0.365 |
| CAACAATA | 0.289 |
| ACTTAAGT | 0.314 |
| AATAATCG | 0.309 |
| TATCTGAA | 0.238 |
| AATAACAT | 0.32 |
| AGCAGGAA | -0.195 |
| AAGTTCAA | 0.398 |
| ACAAAATG | 0.0821 |

| Sequence | PBM 8-mer E-score |
| --- | --- |
| GTTGCAAC | 0.157 |
| ATAAATTG | 0.369 |
| TCACCTCA | -0.163 |
| GGGCCCTA | -0.218 |
| AATTTAAA | 0.443 |
| ATTATTGG | 0.293 |
| TACCAAGA | -0.0377 |
| CAATTAAA | 0.305 |
| ACTTGCAG | 0.0173 |
| CTCTATAA | 0.081 |
| TCATACAA | 0.0994 |
| CGACAACA | 0.0714 |
| GTGCGTTA | 0.133 |
| ATAAATAG | 0.358 |
| ACTAATAG | 0.199 |
| CCTATTAA | 0.249 |
| GCAAACAA | 0.0823 |
| CCGAAACA | 0.00391 |
| ATACATTA | 0.39 |
| AGTAATGA | 0.165 |
| TGATCTAA | 0.0137 |
| ATTTATGG | 0.204 |
| ACTTTATC | 0.105 |
| ACAGATAC | 0.102 |
| CAATGTCC | -0.106 |

| Sequence | PBM 8-mer E-score |
| --- | --- |
| AAATATGG | 0.278 |
| ATTATCAA | 0.321 |
| AAGCAGCC | -0.138 |
| CAGTAGCA | 0.0532 |
| AGTCTTAC | 0.0995 |
| CGTATAAC | 0.113 |
| GCCTTGGA | -0.206 |
| CTTTATTC | 0.209 |
| GTCATATA | 0.282 |
| CATGTCAG | -0.042 |
| CTAAGTTA | 0.352 |
| ACTCGTGA | -0.0788 |
| CATTTATA | 0.347 |
| CCTAATTA | 0.358 |
| AAAATACG | 0.184 |
| AGTTTAAA | 0.378 |
| CTTCACTC | -0.239 |
| CCCTGGAA | -0.276 |
| CTACATGC | -0.081 |
| AAATTATG | 0.233 |
| AATCGAAC | 0.176 |
| CCAGGTCA | -0.141 |
| AAACTTTA | 0.357 |
| AAAAAAAA | 0.271 |
| ATACAATC | 0.18 |

| Sequence | PBM 8-mer E-score |
| --- | --- |
| GAAAGTGA | 0.135 |
| TAATTGTA | 0.305 |
| ACTTATGA | 0.248 |
| TACTAATA | 0.357 |
| CGTATATC | 0.143 |
| AAATTTCA | 0.241 |
| AGATATGG | 0.00259 |
| ACTGGACG | -0.0771 |
| ATCTGTGA | -0.0144 |
| GAGATTTA | 0.0378 |
| ACACCATA | 0.0603 |
| TAAGAACA | 0.123 |
| CATATTCG | 0.173 |
| GTACATGA | 0.066 |
| AGTATACA | 0.321 |
| GCGGAGGA | -0.291 |
| AAAAAGAG | 0.0446 |
| ACTTTAAC | 0.326 |
| AATTACAG | 0.268 |
| AAGTTAAC | 0.379 |
| TAAATCTA | 0.183 |
| AAGATTAT | 0.286 |
| CGGAGACA | 0.0514 |
| ACAGGGGT | -0.121 |
| AAAACTTA | 0.386 |

| Sequence | PBM 8-mer E-score |
| --- | --- |
| TAAGTTAA | 0.426 |
| GAACAATA | 0.267 |
| CTCTATCC | -0.0794 |
| GATAGTAA | 0.284 |
| ACTGATAA | 0.209 |
| ATATTTGA | 0.363 |
| AATTACAA | 0.367 |
| ATTTAAGA | 0.239 |
| GTGACCCA | -0.143 |
| ATTTTAAG | 0.225 |
| CTAATTTA | 0.389 |
| AAATATGA | 0.241 |
| CGATAATA | 0.301 |
| TAAAAATA | 0.3 |
| ATAGAGAG | 0.188 |
| ATAAATTA | 0.42 |
| GGGTGCGA | -0.091 |
| ATGTATAC | 0.332 |
| AGTGCGCA | 0.13 |
| CTATTAAC | 0.315 |
| CTAATCAA | 0.102 |
| GATACTAA | 0.213 |
| CTAAATCA | 0.0639 |
| ACAATATG | 0.262 |
| AAAAACAC | 0.087 |
